Data from the supplement of paper PMC12350171.
Counter-ions that a name gives are not always drawn.

Tests used:
Details in all cases: 20 µM
[1] = tested on: Haemophilus parainfluenzae; assay: growth AUC normalised to DMSO control (fraction of control); higher = less growth inhibition, active = hit call of the paper
Outline: (§1)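 For the AUC endpoint, growth curves were integrated by the trapezoidal rule up to the exponential-to-stationary transition and normalised to DMSO controls on the same plate. The curves came from OD578 readings taken hourly for 24 h, in three biological replicates. Pathogens had been passaged anaerobically twice and inoculated at an OD578 of 0.01 into pre-reduced mGAM plates carrying 20 μM compound and 1% DMSO, sealed with breathable membranes. Medium for Haemophilus parainfluenzae also contained hemin and NAD.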

[2] = tested on: Salmonella enterica typhimurium; assay: as above
Outline: as §1

Shigella flexneri = assay: as above
Outline: as §1

Vibrio cholerae = assay: as above
Outline: as §1

[3] = tested on: Yersinia pseudotuberculosis; assay: as above
Outline: as §1

P. vulgatus RND KO = assay: growth AUC normalised to DMSO control (median) (fraction of control); higher = less growth inhibition, active = hit call of the paper
Outline: (§2)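 Area under the growth curve, calculated by the trapezoidal rule up to entry into stationary phase, was normalised to vehicle wells on the same plate. Strains had been passaged twice overnight without oxygen and then grown in mGAM in 96-well plates from OD578 0.01, each with an approved-drug library compound at 20 μM in 1% DMSO. OD578 was read hourly over 24 h in an anaerobic incubator, and the median of three biological replicates is given.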

P. vulgatus WT = assay: as above
Outline: as §2

[4] = tested on: S. enterica typhimurium WT; assay: as above
Outline: as §2

[5] = tested on: S. enterica typhimurium tolC KO; assay: as above
Outline: as §2

Measured: growth AUC normalised to DMSO control
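For growth AUC normalised to DMSO control (median) in this document: active when median AUC fell below 0.1.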

C[C@]12CC[C@@H]3c4ccc(O)cc4C[C@@H](CCCCCCCCC[S+]([O-])CCCC(F)(F)C(F)(F)F)[C@H]3[C@@H]1CC[C@@H]2O (some centres not stated) [Fulvestrant]
inactive: [1] 1.32

CCOC(=O)/C=C(C)/C=C/C=C(C)/C=C/c1c(C)cc(OC)c(C)c1C [Etretinate]
inactive: [1] 1.03

O=C(Cn1ccnc1[N+](=O)[O-])NCCO [Etanidazole]
inactive: [1] 0.929

COCCCC/C(=N\OCCN)c1ccc(C(F)(F)F)cc1 [Fluvoxamine maleate]
inactive: [1] 0.981

CC(N)CCCC(C)(C)O (configuration not stated) [Heptaminol hydrochloride]
inactive: [1] 1.02

CN1C(=O)CC(c2ccccc2)C1=O (configuration not stated) [Phensuximide]
inactive: [1] 1.01

CN(C)CCOC(=O)C(c1ccccc1)C1(O)CCCC1 (configuration not stated) [Cyclopentolate hydrochloride]
inactive: [1] 1.04

CN(C)CCOC1=Cc2ccccc2Sc2ccc(Cl)cc21 [Zotepine]
inactive: [1] 0.891

C[C@]12CC[C@H](O)C[C@@H]1CC[C@@H]1[C@@H]2CC[C@]2(C)C(=O)CC[C@@H]12 [Epiandrosterone]
inactive: [1] 1 | [2] 0.987 | Shigella flexneri 0.99 | Vibrio cholerae 1.19 | [3] 0.997 | P. vulgatus RND KO 1 | P. vulgatus WT 1.03 | [4] 1 | [5] 0.951

CN[C@@H]1C[C@@H](c2ccc(Cl)c(Cl)c2)c2ccccc21 [Indatraline hydrochloride]
inactive: [1] 1.04 | [2] 1.02 | Shigella flexneri 1.05 | Vibrio cholerae 1 | [3] 1.02 | P. vulgatus RND KO 0.973 | P. vulgatus WT 1.08 | [4] 0.996 | [5] 0.95

C[C@@H]1C[C@@H]([C@H](O)CC2CC(=O)NC(=O)C2)C(=O)[C@@H](C)C1 [Cycloheximide]
inactive: [1] 1.03 | [2] 1 | Shigella flexneri 1.04 | Vibrio cholerae 1.01 | [3] 0.999 | P. vulgatus RND KO 1.01 | P. vulgatus WT 1.01 | [4] 0.999 | [5] 0.999

CCCC(C)(COC(N)=O)COC(=O)NC(C)C (configuration not stated) [Carisoprodol]
inactive: [1] 0.843 | [2] 1 | Shigella flexneri 0.977 | Vibrio cholerae 0.948 | [3] 1 | P. vulgatus RND KO 1 | P. vulgatus WT 1.02 | [4] 1 | [5] 0.979

CNCC(O)c1ccc(O)cc1 (configuration not stated) [Synephrine]
inactive: [1] 1.04 | [2] 1.01 | Shigella flexneri 1.05 | Vibrio cholerae 1.03 | [3] 1.01 | P. vulgatus RND KO 0.984 | P. vulgatus WT 0.984 | [4] 1 | [5] 0.999

O=C(CCCN1CCC(n2c(=O)[nH]c3ccccc32)CC1)c1ccc(F)cc1 [Benperidol]
inactive: [1] 1.03 | [2] 0.981 | Shigella flexneri 0.998 | Vibrio cholerae 0.998 | [3] 0.975 | P. vulgatus RND KO 1.01 | P. vulgatus WT 1.02 | [4] 0.993 | [5] 0.956
